dFosB activator – activators of mouse delta FosB homodimer. AID 493131. activation, % at 25 µM. hit rate 0.99% among 340,000. purified delta FosB, TAMRA-CDK5 oligo fluorescence polarization; percent of positive-control signal above neutral wells;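 active = mean activation above about 17%, with every replicate also reaching it, limit read from the data, passing the limit was not always enough; inconclusive = only one of the two conditions met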
Target sequence (P13346 whole entry, looked up): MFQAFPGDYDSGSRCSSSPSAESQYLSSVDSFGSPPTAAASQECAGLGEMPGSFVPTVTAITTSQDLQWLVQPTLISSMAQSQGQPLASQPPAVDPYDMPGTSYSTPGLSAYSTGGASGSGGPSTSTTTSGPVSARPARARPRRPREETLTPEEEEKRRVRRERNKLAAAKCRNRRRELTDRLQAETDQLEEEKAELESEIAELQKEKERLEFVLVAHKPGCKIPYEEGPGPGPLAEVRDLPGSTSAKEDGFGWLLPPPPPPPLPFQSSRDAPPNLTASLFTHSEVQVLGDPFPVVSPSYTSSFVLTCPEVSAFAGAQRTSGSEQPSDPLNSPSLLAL
Neddylation inh – blocks human cullin neddylation; AID 651699; TR-FRET cullin neddylation, biochemical; inhibition, % at 25 µM; hit rate 0.58% among 360,000; P61081+Q13564; in the data active = inhibition above about 36%
INS-1E GSIS act – primary screen for activators of insulin secretion dependent on glucose, INS-1E cells, GLuc reporter luminescence. activation, % at 16.6 µM. INS-1E GLuc reporter insulin secretion, 2-3 h. hit rate 0.61% among 370,000;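 active = lowest replicate activation of at least 40%, so every replicate reaches that level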;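 note: 0% = median of neutral control wells and 100% = median of IBMX positive control wells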
Bfl-1 A1 inh – inhibitors of the anti-apoptotic protein A1, read as caspase activation; MEF A1-2A-BIM cells, Caspase-Glo 3/7 luminescence, 3 h; percent of clofoctol response, vehicle zero; caspase activation, % (test concentration not listed); hit rate 0.066% among 330,000; AID 2462;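 active = over half of replicate activation scores above 10%, or exactly half above 10 with the replicate mean above 10; inconclusive = replicate mean below 10 yet half the replicates above 10; inactive = over half of replicates below 10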
Vif inh – blocks HIV Vif function. hit rate 0.35% among 340,000. HEK293T cells, Vif self-association by quenched fluorescence, imaging, 24 h. inhibition, % at 7.49 µM; in the data active = inhibition above about 50%, passing the limit was not always enough; inconclusive = no clear call, values can overlap the other calls; inactive = below about 31%
The depositor's hits bear a star. Only some compounds are listed: those with a hit (about 1.9% of all), similar ones and a draw of the others.

What do the screens show for `CC1(Cc2cc(Cl)ccc2C(F)(F)F)C(=O)Nc2ccc(-c3ccc(F)c(Cl)c3)cc21` (stereo not drawn)?
Neddylation inh: -8; INS-1E GSIS act: 283*; Vif inh: -13

What do the screens show for `CC(=O)Nc1ccc2c(c1)CC(=O)N(C)C[C@H](C)[C@@H](CN(C)C(=O)OC(C)(C)C)O2`?
INS-1E GSIS act: -10

What do the screens show for `CCC(=O)Nc1ccc2c(c1)C(=O)N(C)C[C@H](OC)[C@@H](C)CN(C(=O)COC)[C@@H](C)CO2`?
INS-1E GSIS act: -6

Results for C[C@H](O)[C@@H]1CN2CCc3ccc(-c4ccc5c(c4)OCO5)cc3[C@@H]2C[C@@H]1N(C)C(=O)c1cccc(Cl)c1 ?
INS-1E GSIS act: 188*

What do the screens show for `O=C(COc1cccc(Cl)c1)Nc1ccc2c(c1)CCC2`?
dFosB activator: -3; Neddylation inh: 7; INS-1E GSIS act: 0; Bfl-1 A1 inh: 0; Vif inh: 105*

How did O=C(C[C@H]1C[C@@H]2c3cc(NC(=O)C4CCOCC4)ccc3O[C@@H]2[C@@H](CO)O1)NCC1CC1 do in these assays?
INS-1E GSIS act: -4

How did CCSc1nnc2ccc(-c3cccs3)nn12 do in these assays?
dFosB activator: -34; Neddylation inh: 21; INS-1E GSIS act: 43*; Bfl-1 A1 inh: -1; Vif inh: -5

Results for Cc1noc(C)c1NC(=O)N(C)C[C@H]1Oc2ccc(NS(=O)(=O)c3ccc(F)cc3)cc2CC(=O)N([C@H](C)CO)C[C@@H]1C ?
INS-1E GSIS act: 7

What do the screens show for `CCCNC(=O)N1CC2(C1)[C@H](c1ccccc1)[C@@H](CO)N2Cc1ccccc1`?
INS-1E GSIS act: -1

Results for Oc1cccc(Nc2c3ccccc3nc3ccccc23)c1 ?
dFosB activator: 65*; Neddylation inh: 15; INS-1E GSIS act: -25; Bfl-1 A1 inh: -1; Vif inh: -2

Results for CC(C)NC(=O)Nc1ccc2c(c1)C(=O)N([C@H](C)CO)C[C@H](C)[C@H](CN(C)CC1CCCCC1)OCCCC[C@@H](C)O2 ?
INS-1E GSIS act: 11

How did O=C1N/C(=C/c2ccc(N3CCCC3)cc2)C(=O)N1c1ccccc1 do in these assays?
dFosB activator: -3; Neddylation inh: -3; INS-1E GSIS act: -1; Bfl-1 A1 inh: -1; Vif inh: 6

Results for COc1ccc2c3c([nH]c2c1)[C@@H](CO)N(Cc1ccccc1OC)CC31CN(C)C1 ?
INS-1E GSIS act: 5

How did O=C(Nc1cccc(Cl)c1)c1cnn2cccnc12 do in these assays?
dFosB activator: -13; Neddylation inh: -5; INS-1E GSIS act: 58*; Bfl-1 A1 inh: -7; Vif inh: 2

Results for O=C1c2ccccc2C(=O)c2c(NCCCN(CCO)CCO)cccc21 ?
dFosB activator: 56*; Neddylation inh: -94; INS-1E GSIS act: 17; Vif inh: -8

Results for Cc1c(O)cnc2nn(-c3ccccc3)c(=N)n12 ?
INS-1E GSIS act: 42*; Vif inh: 0

Results for CC(C)n1nc(C(=O)Nc2ccccc2N2CCOCC2)c2ccccc2c1=O ?
dFosB activator: 1; Neddylation inh: 19; INS-1E GSIS act: 120*; Bfl-1 A1 inh: 1; Vif inh: -3

Results for Cc1noc(C)c1NC(=O)N(C)C[C@H]1OCCCC[C@H](C)Oc2ccc(NC(=O)CCC(F)(F)F)cc2C(=O)N([C@@H](C)CO)C[C@@H]1C ?
INS-1E GSIS act: 1

How did Cc1cc(=O)n2ccsc2n1 do in these assays?
dFosB activator: -2; Neddylation inh: 14; INS-1E GSIS act: 47*; Bfl-1 A1 inh: 1; Vif inh: -17

Results for CC(C)CC(=O)NN(C)c1nc(-c2ccccc2)nnc1C(F)(F)F ?
dFosB activator: 3; Neddylation inh: -1; Bfl-1 A1 inh: 0; Vif inh: -9

How did COc1ccc2c3c([nH]c2c1)[C@@H](CO)N(C)CC31CCN(C(=O)c2cccnc2)CC1 do in these assays?
INS-1E GSIS act: -5

How did CCOc1ccc(/C=N/NC(=O)c2cc(-c3ccco3)nc3ccccc23)cc1 do in these assays?
dFosB activator: 1; Neddylation inh: 29; INS-1E GSIS act: 69*; Bfl-1 A1 inh: 2; Vif inh: 3

How did Nc1nc(N)nc(-c2cccc([N+](=O)[O-])c2)n1 do in these assays?
Neddylation inh: -25; INS-1E GSIS act: 60*

What do the screens show for `CC=Cc1ccc2n(c1=O)C[C@@H]1[C@@H](CO)[C@H](C(=O)NCC3CCCCC3)N(C(=O)CC)[C@H]21` (mixture of isomers)?
INS-1E GSIS act: 19

How did CC1CCc2nc(N)c(C#N)c(-c3ccncc3)c2C1 (stereo not drawn) do in these assays?
dFosB activator: -11; Neddylation inh: 34; INS-1E GSIS act: 78*; Bfl-1 A1 inh: 0; Vif inh: 2

Results for CN1CCN(C(c2ccc(Br)cc2)c2cc(Cl)c3cccnc3c2O)CC1 (stereo not drawn) ?
dFosB activator: 29*; Neddylation inh: 20; INS-1E GSIS act: -32; Bfl-1 A1 inh: 0; Vif inh: 20

Results for O=C(N/N=C\c1cccc(Cl)c1)c1ccc(Cn2cccn2)o1 ?
dFosB activator: -18; Neddylation inh: -14; INS-1E GSIS act: 3; Bfl-1 A1 inh: 3; Vif inh: 8

How did COc1ccc(COCC(O)CN2CCC(C(N)=O)CC2)cc1OC (stereo not drawn) do in these assays?
dFosB activator: -3; Neddylation inh: 0; INS-1E GSIS act: 14; Bfl-1 A1 inh: 1; Vif inh: 14

How did O=C(CCc1ccccc1)NNC(=O)Nc1cccc(Cl)c1 do in these assays?
dFosB activator: 0; Neddylation inh: 1; INS-1E GSIS act: -17; Bfl-1 A1 inh: 0; Vif inh: 15

What do the screens show for `CCOc1ncccc1C(=O)NCc1cccc(OC)c1`?
dFosB activator: -6; Neddylation inh: 3; INS-1E GSIS act: 88*; Bfl-1 A1 inh: 0; Vif inh: 0

How did Cc1ccc(C(=O)NCc2ccco2)cc1[N+](=O)[O-] do in these assays?
dFosB activator: -12; Neddylation inh: -26; Bfl-1 A1 inh: -1; Vif inh: 0

What do the screens show for `COc1cccc(NC(=O)C[C@@H]2CC[C@@H]3[C@H](COc4ccc(NC(=O)c5ccccc5F)cc4C(=O)N3C)O2)c1`?
INS-1E GSIS act: -19

Results for Cc1ccccc1-c1cnc2c(c1)C(=O)N([C@H](C)CO)C[C@H](C)[C@H](CN(C)Cc1cccnc1)O2 ?
INS-1E GSIS act: 20

How did Oc1cccc(-c2sc3ccccc3c2-c2ccc(OCCN3CCCCC3)cc2)c1 do in these assays?
Neddylation inh: -53; INS-1E GSIS act: 15
